Hits are enriched below; roughly 2.4% of the tested compounds scored in any of these assays.
D2 PAM-1: human D2 receptor positive allosteric modulation; DiscoveRx D2 beta-arrestin cells, luminescence, 90 min; 100% = 57 uM dopamine signal; potentiation, % (concentration not given with the values); P14416; AID 624464; 0.23% of 360,000 active; in the data active means potentiation above about 50%; inconclusive means mostly about 30% to 49%
Target sequence (P14416 whole entry, looked up): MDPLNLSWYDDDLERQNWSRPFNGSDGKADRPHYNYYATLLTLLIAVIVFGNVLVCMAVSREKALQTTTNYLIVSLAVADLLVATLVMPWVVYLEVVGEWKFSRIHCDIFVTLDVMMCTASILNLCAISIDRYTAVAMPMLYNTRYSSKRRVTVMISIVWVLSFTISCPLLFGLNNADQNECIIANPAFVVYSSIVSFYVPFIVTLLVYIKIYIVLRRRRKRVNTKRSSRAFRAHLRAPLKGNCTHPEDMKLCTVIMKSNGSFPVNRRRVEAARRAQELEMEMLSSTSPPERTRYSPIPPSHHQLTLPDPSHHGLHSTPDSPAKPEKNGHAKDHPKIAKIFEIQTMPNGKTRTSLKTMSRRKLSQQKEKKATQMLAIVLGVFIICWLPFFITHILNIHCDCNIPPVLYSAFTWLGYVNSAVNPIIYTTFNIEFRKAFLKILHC
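PathHunter D2 cells, attached overnight at 37 deg C, received compound in DMSO plus dopamine at EC20 (50 nM final) for 90 min at 37 deg C. Beta-arrestin recruitment was read as luminescence after 1 h with detection reagent at ambient temperature.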
D2 antag: antagonizes the human D2 dopamine receptor; 2% of 340,000 active; HEK293 TREx D2 cells, calcium flux, dopamine EC80; P14416; inhibition, % at 10 µM; in the data active means inhibition above about 30%; inactive means below that, where a call was filed; further: 0% is about no effect
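Overnight-induced (tetracycline, 30 C) HEK293 T-REx cells carrying force-coupled D2 receive a no-wash calcium dye, then compound, then EC80 dopamine at 180 s; signals are read kinetically throughout.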
D2 ag-1: human D2 receptor agonism in beta-arrestin assay | P14416 | DiscoveRx PathHunter D2 beta-arrestin, luminescence, 90 min; 100% = 57 uM dopamine signal | activation, % (concentration not given with the values) | 0.084% of 360,000 active; in the data active means activation above about 40%; inconclusive means between about 15% and that limit
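DiscoveRx PathHunter D2 beta-arrestin cells (2,100/well) attached overnight, then compound-stimulated 90 min at 37 C in HBSS/10 mM HEPES/0.1% Tween-20 buffer; beta-galactosidase complementation read by luminescence after 1 h at ambient temperature. Dopamine 57 uM final (EC100) as control.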
D2 ag-2: agonists of human D2 dopamine receptor; P14416; HEK293 T-REx D2 cells, calcium flux agonist mode; activation, % at 2 µM; 0.53% of 340,000 active; AID 485358;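 active means activation over 3 SD above normal in the single-dose calcium agonist read, cut at about 30% in these data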; further: 0% is about no effect
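Calcium-flux readout, 1 cycle/sec over 180 s following compound pin transfer, in inducible HEK293 Trex D2 cells (force-coupled); dopamine controls included. Positive calcium responses during this window marked compounds as potential agonists.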
D2 PAM-2: D2 dopamine receptor (human) potentiation; P14416; HEK293 T-REx D2, calcium flux, EC20 dopamine potentiation; potentiation, % at 10 µM; 0.34% of 340,000 active; AID 485347;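 active means potentiation over 3 SD above the plate norm, cut at about 30% in these data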; further: 0% is about no effect
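Tetracycline-induced HEK293 T-REx cells force-coupled to calcium signalling expressed D2; compounds were pin-added after a 10 s baseline, read kinetically 180 s, then an EC20 dopamine challenge followed with a further 180 s calcium read.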
D3 ag: D3 receptor agonism confirmed, beta-arrestin readout; 4% of 2,300 active; Potency, µM (highest dose often 76.9 µM), inactives show top-dose activation, actives largely listed as activators; shares compounds with D2 ag-2; DiscoveRx D3 beta-arrestin cells, luminescence, 90 min;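 further: potency means the concentration at half of the fitted maximal effect; 100% = dopamine control response; nearly all actives have a fitted effect of over 70% in size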
D2 ag-3: activates human D2 dopamine receptor in D3 counterscreen; shares compounds with D2 ag-2; Potency, µM (top dose mostly 76.9 µM), for the others: top-dose activation, usual class: activators; 5.9% of 2,300 active; DiscoveRx PathHunter D2 beta-arrestin, luminescence, 90 min; response scale: percent relative to full dopamine signal; further: potency means the concentration at half of the fitted maximal effect; % of control where 0% means no effect; nearly all actives have a fitted effect of over 70% in size
Active calls of the source: *; ? = inconclusive; . = no result given. Unless noted, the call rests on the fitted dose curve; in most records, active means well fitted activation curve with a large enough effect; inconclusive means small, poorly fitted or top-dose-only effect; inactive means flat fitted curve, though single readings scatter.

SMILES | D2 PAM-1 | D2 antag | D2 ag-1 | D2 ag-2 | D2 PAM-2 | D3 ag | D2 ag-3
Cc1ccc(/C=N/NC(=O)c2nnn(-c3nonc3N)c2-c2cccs2)cc1 | -1 | 32* | -2 | 25 | 18 | 4% | 29%
Cc1ccc(Cl)cc1NC(=O)c1ccc(NC(=O)N2CCSc3ncccc32)cc1 | . | . | . | 0 | -7 | . | .
CN(C)S(=O)(=O)c1ccc(Cl)c(NC(=O)CN2CCN(c3ccccn3)CC2)c1 | 3 | 27 | ? | 69* | -25 | ? | 32µM*
CCCN1C(=O)c2cccc3c(N4CCCCC4)ccc(c23)C1=O | -8 | -7 | 1 | 9 | -2 | . | .
CC(C)(C)c1ccccc1OCC(O)CN1CCN(c2ccccn2)CC1 (stereo not given) | 0 | 62* | 1 | 22 | -16 | ? | 27%
O=C(CSc1nnc(Cc2ccccc2)n1-c1ccc(Cl)cc1)N1CCOCC1 | -8 | -4 | 0 | 40* | 2 | 2% | -1%
Cc1[nH]nc2c1C(c1ccsc1)C1=C(CC(C)(C)CC1=O)N2 (stereo not given) | -14 | 10 | -3 | 42* | -4 | -10% | -6%
Cc1cccc(Cn2c(=O)n(Cc3ccc4c(c3)OCO4)c(=O)c3oc4ccccc4c32)c1 | . | . | . | 0 | -2 | . | .
CCOc1ccccc1N1CCN(Cc2ccc(Br)s2)CC1 | -5 | . | 2 | . | -25 | -6% | 4%
COc1ccc(Cc2noc(CN(C)CCN3CCc4ccccc4C3)n2)cc1OC | -22 | -32 | -2 | 2 | -23 | . | .
CCn1cc2c(n1)-c1c(oc(C(=O)Nc3cccc(C)c3C)c1C)CC2 | . | . | . | 0 | -8 | . | .
CC1CCN(S(=O)(=O)c2ccc3c(ccn3CC(=O)NCc3ccc(N(C)C)cc3)c2)CC1 | . | . | . | 0 | 2 | . | .
O=C(c1ccco1)N1CCN(Cc2cccc(F)c2)CC1 | 23 | 84* | 60* | 88* | -24 | ? | 20µM*
CC(C(=O)Nc1ccc(N2CCOCC2)cc1)N1C(=O)c2ccccc2C1=O (stereo not given) | -7 | -3 | 0 | 1 | -5 | . | .
Cn1c(=O)oc2cc(S(=O)(=O)NCCN3CCN(c4ccccc4F)CC3)ccc21 | -8 | 77* | 1 | 55* | -24 | 12% | 22%
Cc1nc2ccccc2n1/N=C/c1ccc([N+](=O)[O-])s1 | 16 | 8 | 2 | -1 | 1 | . | .
Clc1ccc(CN2CCN(c3ncccn3)CC2)c(Cl)c1 | 59* | 90* | 79* | 76* | -24 | ? | 28µM*
CN(CCCNC(=O)c1ccc(/C=N/O)nc1)CCCN(C)Cc1ccccc1 | 8 | 6 | 1 | 0 | -9 | . | .
NS(=O)(=O)c1ccc(-c2ccc(/C=N/Nc3ccc(C(=O)O)cc3)o2)cc1 | 16 | 8 | ? | 4 | -1 | 11% | 15%
COc1cccc2cc(C(=O)NCCc3c(C)[nH]c4ccc(F)cc34)c(=O)oc12 | . | . | . | 0 | 1 | . | .
O=C(CN1CCN(c2ccccn2)CC1)Nc1ccccc1F | 6 | 57* | 9 | 73* | -15 | 29% | 28%
Nc1cccc(O)c1 | 1 | 6 | 4 | 0 | 13 | -2% | -3%
COc1cc(-c2cc(C(=O)Nc3c(Cl)cc(Cl)cc3Cl)c3ccccc3n2)cc(OC)c1OC | -14 | 5 | -5 | 0 | 7 | . | .
Nc1nc(CN2CCN(c3ccccc3)CC2)nc(Nc2ccc(Cl)cc2)n1 | ? | 77* | 43* | 64* | -24 | ? | 18µM*
CC(C)C(NC(=O)CCN1C(=O)c2ccccc2C1=O)c1ccccc1 (stereo not given) | -8 | 19 | 3 | -1 | -7 | -2% | -6%
COC(=O)c1c(NC(=O)CN2C(=O)NC3(CCC(C)CC3)C2=O)sc2c1CCC2 (stereo not given) | -1 | -13 | 2 | 0 | -16 | . | .
CCOc1ccccc1N1CCN(Cc2c(C)n(C)n(-c3ccccc3)c2=O)CC1 | -7 | 85* | -3 | 31* | -25 | -10% | 1%

From PubChem BioAssay
